These results are taken from ChEMBL document CHEMBL4808148, “HDAC6 screening dataset using tau-based substrate in an enzymatic assay yields selective inhibitors and activators” (2021).

In all, about 5,600 compounds went through this assay and about 390 (7%) showed an effect of 50% or more. Many of the other results were omitted from the sample, so strong results are more common in it than they were. Non-standard residues stand in square brackets, D forms with d. Residues, ends and D or L forms follow the SMILES beside them. αMeP = C[C@@]1(C(=O)O)CCCN1

Assay [1] has as its target T1, Protein deacetylase HDAC6 (Homo sapiens) (UniProt Q9UBN7).
T1 sequence (whole entry): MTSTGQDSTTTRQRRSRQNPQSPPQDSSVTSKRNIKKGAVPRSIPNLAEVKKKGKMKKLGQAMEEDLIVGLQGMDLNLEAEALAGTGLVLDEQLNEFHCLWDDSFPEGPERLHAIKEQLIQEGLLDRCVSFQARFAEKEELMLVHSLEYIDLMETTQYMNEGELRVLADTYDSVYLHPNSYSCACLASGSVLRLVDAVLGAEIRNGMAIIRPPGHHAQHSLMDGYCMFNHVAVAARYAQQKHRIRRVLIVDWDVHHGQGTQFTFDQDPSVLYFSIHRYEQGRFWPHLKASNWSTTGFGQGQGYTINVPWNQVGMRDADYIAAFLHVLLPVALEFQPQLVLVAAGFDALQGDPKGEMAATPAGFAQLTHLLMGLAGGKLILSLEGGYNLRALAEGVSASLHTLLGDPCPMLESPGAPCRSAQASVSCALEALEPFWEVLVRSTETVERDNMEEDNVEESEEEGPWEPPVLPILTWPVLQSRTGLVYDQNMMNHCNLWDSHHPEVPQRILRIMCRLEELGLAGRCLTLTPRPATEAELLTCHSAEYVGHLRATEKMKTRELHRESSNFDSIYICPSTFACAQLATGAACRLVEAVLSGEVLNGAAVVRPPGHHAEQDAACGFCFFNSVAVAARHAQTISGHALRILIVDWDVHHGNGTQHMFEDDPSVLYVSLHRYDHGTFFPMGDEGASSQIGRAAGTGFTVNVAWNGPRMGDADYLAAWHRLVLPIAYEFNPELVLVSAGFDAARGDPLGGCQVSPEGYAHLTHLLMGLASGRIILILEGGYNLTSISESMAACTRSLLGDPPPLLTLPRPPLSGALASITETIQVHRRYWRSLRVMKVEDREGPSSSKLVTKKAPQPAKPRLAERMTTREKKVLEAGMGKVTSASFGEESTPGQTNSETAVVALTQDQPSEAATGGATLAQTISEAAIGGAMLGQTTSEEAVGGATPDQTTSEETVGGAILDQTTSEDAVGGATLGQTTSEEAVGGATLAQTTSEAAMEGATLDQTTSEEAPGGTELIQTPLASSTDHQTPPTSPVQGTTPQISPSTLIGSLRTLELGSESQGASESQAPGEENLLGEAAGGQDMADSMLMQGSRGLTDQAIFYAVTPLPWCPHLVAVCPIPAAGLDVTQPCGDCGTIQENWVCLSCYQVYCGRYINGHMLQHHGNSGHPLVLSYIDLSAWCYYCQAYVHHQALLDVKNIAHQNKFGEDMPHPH
The following applies: at 10 µM.

The target of assay [2] is Protein deacetylase HDAC6 (Homo sapiens) (UniProt Q9UBN7). The note with it: at 10 µM. The source holds these as a separate data set.

As a reminder, the inhibition is the change of the read-out against control, counted positive when it falls. Turning to `O=C(NCCS(=O)(=O)c1ccc(C(F)(F)F)cn1)c1ccc(Cl)cc1`, in assay [1], the inhibition stood at -5.62%.

For the molecule `O=c1[nH]c2ccccc2n1CCCN1CCN(C(c2ccccc2)c2ccccc2)CC1`, the inhibition in assay [1] was -9.27%.

As for `c1cc(CN2CCCCC2)cc(OCCCNc2nc3ccccc3s2)c1`, in assay [1], the inhibition worked out at 59.6%.

`NCCCCCC(O)(P(=O)(O)O)P(=O)(O)O`: the inhibition in assay [1] was 0.9%.

Take `CC(=O)OCC(=O)[C@@]1(O)CC[C@H]2[C@@H]3CCC4=CC(=O)C=C[C@]4(C)[C@@]3(F)[C@@H](O)C[C@@]21C`: the inhibition in assay [1] came out at 39.3%.

As for `O=C(O)c1ccccn1`, the inhibition in assay [1] was 12.2%.

With `COC(=O)Nc1ccc2[nH]cc(CCNC(C)=O)c2c1`, the inhibition in assay [1] is 44.5%.

As to `CC(C)Oc1ccc2c(=O)c(-c3ccccc3)coc2c1`, in assay [1], the inhibition was determined as 95.2%.

In the case of “BISMUTH SUBCITRATE POTASSIUM, CHEMBL1201186”, the inhibition in assay [2] is 16.3%.

As for `C/C(=N\NC(=O)[C@@H]1C(=O)NC[C@H]1c1ccccc1)c1cccc(Br)c1`, in assay [1], the inhibition is 17.4%.

Take `CC(C)(CCCCCCCCCCC(C)(C)CC(=O)O)CC(=O)O`: the inhibition in assay [1] amounted to -0.28%.

On to `CC(=O)Oc1ccccc1C(=O)Oc1ccccc1C(=O)O`, for which the inhibition in assay [1] worked out at 41%.

Consider `COC(=O)/C=C/c1cc(O)ccc1O`, for which the inhibition in assay [1] was 28.1%.

Consider `COc1ccc(S(=O)(=O)Nc2c(C)cc(C)cc2C)cc1`, for which the inhibition in assay [1] turned out to be -8.52%.

For the molecule `OCCN1CCN(CC/C=C2/c3ccccc3Sc3ccc(Cl)cc32)CC1`, the inhibition in assay [1] amounted to 89.6%.

As to `CCn1c2ccccc2c2cc(CNC)ccc21`, the inhibition in assay [1] was -7.52%.

Consider `NCC(O)(CS(=O)(=O)O)c1ccc(Cl)cc1` (stereo not given), for which the inhibition in assay [1] was -2.67%.

For the molecule `Cn1ccc2cc3c(cc21)CCN3C(=O)Nc1cccnc1`, in assay [1], the inhibition was 100%.

With `COc1cc(Br)c(Nc2nc(-c3c(C)nc4ncccn34)cs2)c(Br)c1`, the inhibition in assay [1] is -6.53%.

`O=C(c1c2ccccc2cc2ccccc12)N1CCC(N2CCC[C@@H](C(=O)N3CCOCC3)C2)CC1`: in assay [1], the inhibition was 16%.

With `O=C1CC2(CCCC2)CC(=O)N1CCNCC1COc2ccccc2O1` (stereo not given), in assay [1], the inhibition worked out at 5.51%.

Consider `O=S(=O)(N[C@H]1CC[C@@](c2cc(F)ccc2F)(S(=O)(=O)c2ccc(Cl)cc2)CC1)C(F)(F)F`, for which, in assay [1], the inhibition was 19.5%.

In the case of `C=CCSCC1Nc2cc(Cl)c(S(N)(=O)=O)cc2S(=O)(=O)N1` (stereo not given), the inhibition in assay [1] came to 12%.

Take `C[C@H](NCc1ccc(OCc2ccccc2F)cc1)C(N)=O`: the inhibition in assay [1] was 69.4%.

For `Fc1ccc(CN2CCC(Nc3ccc(C(F)(F)F)nn3)CC2)cc1F`, in assay [1], the inhibition turned out to be 20.4%.

Consider `CSCC[C@H](NC(=O)[C@H](CC(C)C)NC(=O)CNC(=O)[C@H](Cc1ccccc1)NC(=O)[C@H](Cc1ccccc1)NC(=O)[C@H](CCC(N)=O)NC(=O)[C@H](CCC(N)=O)NC(=O)[C@@H]1CCCN1C(=O)[C@H](CCCCN)NC(=O)[C@@H]1CCCN1C(=O)[C@@H](N)CCCN=C(N)N)C(N)=O`, for which, in assay [1], the inhibition was 37.9%.

For the molecule `Cc1cccc(C)c1-n1c(=O)c2cnc(Nc3ccc(N4CCN(C)CC4)cc3)nc2n2c3ccccc3nc12`, the inhibition in assay [1] is -1.49%.

Regarding `O=c1cc(-c2ccc(O)cc2)oc2cc(O)cc(O)c12`, in assay [1], the inhibition turned out to be 97%.

Consider `COc1ccc2c(c1)N(C[C@H](C)CN(C)C)c1ccccc1S2`, for which, in assay [1], the inhibition was found to be 14.6%.

In the case of `CO[C@H]1CC[C@@H](C(=O)c2ccc3nc4c(cc3c2)CCCO4)CC1`, the inhibition in assay [1] was determined as 61%.

In the case of `Cc1ccccc1/N=N/c1ccc(NC(=O)c2ccnn2C)c(C)c1`, in assay [1], the inhibition was determined as 36.7%.

Turning to `O=c1[nH]c([C@@H]2CCCN2)nc2c1oc1ccc(Cl)cc12`, the inhibition in assay [1] was determined as -8.21%.

Turning to `CN(C)c1ccc(/C=C2\C(=O)Nc3ccccc32)cc1`, the inhibition in assay [1] came to 101%.

`COc1ccc(/C=C\c2cc(OC)c(OC)c(OC)c2)cc1O`: the inhibition in assay [1] was determined as 14.7%.

Turning to `O=C1OC(OC(=O)c2cccnc2Nc2cccc(C(F)(F)F)c2)c2ccccc21` (stereo not given), the inhibition in assay [1] was found to be 4.26%.

For `O=C(O)c1cnn(-c2nc3cc(OC(F)(F)F)c(Cl)cc3[nH]2)c1`, in assay [1], the inhibition amounted to 59.5%.

Consider `Cc1[nH]c(/C=C2\C(=O)Nc3ccccc32)c(C)c1CCC(=O)O`, for which, in assay [1], the inhibition was 30.1%.

Take `CC(C(=O)O)c1ccc(C(=O)c2ccccc2)s1` (stereo not given): the inhibition in assay [1] was 41.6%.

`Nc1nc(N)c2nc(-c3ccccc3)c(N)nc2n1`: in assay [1], the inhibition is 19.4%.

`Cc1cccc(C)c1NC(=O)c1ccccc1C(=O)O`: the inhibition in assay [1] is 2.75%.

With `N#C/C(=C\c1ccc(O)c(O)c1)C(=O)NCCCc1ccccc1`, the inhibition in assay [1] came to 88.2%.

As for `O=C(O)c1cc(C(=O)O)c(C(=O)N(Cc2cccc(Oc3ccccc3)c2)[C@H]2CCCc3ccccc32)cc1C(=O)O`, in assay [1], the inhibition is 7.63%.

Regarding `CCC/C=C1\OC(=O)C2=C1CCC=C2`, the inhibition in assay [1] is 39.5%.

With `CNCc1ccc(C)c(NC(=O)c2ccc(Nc3nc(-c4ccccc4)c4ccccc4n3)cc2)c1`, the inhibition in assay [1] was -7.66%.

On to `C[C@@]1(C(=O)N[C@@H](CCC(=O)O)C(=O)O)CCCN1C(=O)CN` (H-Gly-[αMeP]-Glu-OH), for which, in assay [1], the inhibition was -8.16%.

As to `CC(=O)Oc1ccccc1C(=O)O`, the inhibition in assay [1] was determined as 2.2%.

On to `Cc1ccc(C(=O)c2cc(O)c(O)c([N+](=O)[O-])c2)cc1`, for which the inhibition in assay [1] came to -8.08%.

With `O=C1NCCc2[nH]c(-c3ccncc3)cc21`, the inhibition in assay [1] was -2.78%.

`CC(N)CCCC(C)(C)O` (stereo not given): the inhibition in assay [1] amounted to 6.48%.

With `CC1CCC(NC(=O)N(CCCl)N=O)CC1` (stereo not given), the inhibition in assay [1] is 48.2%.

`O=C(O)C[C@H](O)C[C@H](O)CCc1c(C2CC2)nc2ccccc2c1-c1ccc(F)cc1`: the inhibition in assay [1] was 26%.

Take `O=C(C1CC1)N1CC[C@@H](Cc2n[nH]c(=O)n2-c2ccc(-c3ccc4occc4c3)cc2)C1`: in assay [1], the inhibition was 39.2%.

TEPRENONE, CHEMBL5314356: the inhibition in assay [2] was found to be 27.9%.

On to `O=C(O)C1CN(Cc2ccc(-c3nc4cc(Cc5ccccc5F)ccc4s3)c(F)c2)C1`, for which, in assay [1], the inhibition was determined as 12.2%.

Consider `COc1ccc2[nH]c(C(=O)c3ccccc3)cc2c1`, for which, in assay [1], the inhibition worked out at 109%.

Consider `CCOc1ccc(-n2c(C(C)N(Cc3cccnc3)C(=O)Cc3ccc(OC(F)(F)F)cc3)nc3ncccc3c2=O)cc1` (racemic), for which the inhibition in assay [1] turned out to be 6.86%.

On to `Cc1cnc(Nc2ccc(OCCN3CCCC3)cc2)nc1Nc1cccc(S(=O)(=O)NC(C)(C)C)c1`, for which the inhibition in assay [1] is 25%.

In the case of `CN(CC[C@@H](Oc1ccc(-c2ccccc2)cc1)c1ccc(F)cc1)CC(=O)O`, in assay [1], the inhibition was -3.28%.

Regarding `COc1cc(/C=C2\CCC/C(=C\c3ccc(O)c(OC)c3)C2=O)ccc1O`, in assay [1], the inhibition was 35.9%.

On to `[O-][S+](c1ccccc1)c1ccc2nnnn2n1` (stereo not given), for which the inhibition in assay [1] was -5.95%.

Turning to `C[C@@H]1C[C@H]2[C@@H]3CCC4=CC(=O)C=C[C@]4(C)[C@@]3(Cl)[C@@H](O)C[C@]2(C)[C@@]1(OC(=O)c1ccco1)C(=O)CCl`, the inhibition in assay [1] was found to be -2.71%.

For `O=C(CN1C2=NCCN2c2ccccc21)c1ccc(-c2ccccc2)cc1`, the inhibition in assay [1] is 11.4%.

Regarding `COc1ccc(-c2coc3cc(O)cc(O)c3c2=O)cc1`, in assay [1], the inhibition was 100%.

`CCS(=O)(=O)c1ccc2oc(-c3ccc4ccccc4c3)nc2c1`: the inhibition in assay [1] came out at 97.2%.

For `CC(=O)Nc1cccc(Nc2ncnc(N3CCC(OCc4ccc(OC(F)(F)F)cc4)CC3)n2)c1C`, in assay [1], the inhibition is 22.4%.
